“And” between values parts separate entries of the source, which are not always exact repeats. Identical values can stand only once. This is part of a sample that, as a whole, favours compounds with a hit. Of some 79,000 tested, about 15% had one in any assay. A number with no mark means an inactive call. The source made the active and inactive calls. Rule as the data show it: active = growth inhibition above about 70%; inactive = the rest.
Experiments:
[1] = NCI Yeast Anticancer Drug Screen. Data for the rad50 strain (AID 155);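 also: 0% = growth of vehicle-only cultures of the same strain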; conditions: S. cerevisiae rad50 strain growth inhibition; at 50.0 µM; hits give high values
Outline: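 Genetically altered yeast (DNA repair pathway); compound treatment; growth inhibition vs vehicle ctrl.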

[2] = NCI Yeast Anticancer Drug Screen. Data for the mec2-1 strain (AID 157); conditions: S. cerevisiae mec2-1 strain, at 50.0 µM, hits give high values
Outline: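 Test agents were screened against the mec2-1 yeast strain, with defined DNA repair or cell cycle alteration. Growth was scored as inhibition against vehicle-only controls.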

[3] = NCI Yeast Anticancer Drug Screen. Data for the sgs1 mgt1 strain (AID 161);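 also: 0% = growth of cultures given vehicle only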; conditions: S. cerevisiae sgs1 mgt1 strain, at 50.0 µM, hits give high values
Outline: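 Inhibition of yeast growth, normalised to vehicle-treated controls, is reported for a strain bearing genetic alterations in DNA damage repair.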

[4] = NCI Yeast Anticancer Drug Screen. Data for the cln2 rad14 strain (AID 165);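 also: 0% = growth equal to vehicle treated cultures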; conditions: S. cerevisiae cln2 rad14 strain, at 50.0 µM, hits give high values
Outline: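 Growth of compound-exposed yeast (cln2 rad14 genotype) measured and expressed as inhibition relative to vehicle.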

[5] = NCI Yeast Anticancer Drug Screen. Data for the bub3 strain (AID 167); conditions: S. cerevisiae bub3 mutant strain, at 50.0 µM, hits give high values
Outline: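 Yeast carrying a defined mutation is treated with each compound, and growth is compared with that of vehicle-exposed cells to give inhibition.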

[6] = NCI Yeast Anticancer Drug Screen. Data for the mlh1 rad18 strain (AID 175); conditions: S. cerevisiae mlh1 rad18 strain growth inhibition; at 50.0 µM; hits give high values
Outline: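 In this whole-cell yeast screen, a strain with altered DNA damage repair is challenged with compound, and its growth is measured against matched vehicle-treated controls.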

Structure (SMILES)	growth inhibition [1]	growth inhibition [2]	growth inhibition [3]	growth inhibition [4]	growth inhibition [5]	growth inhibition [6]
[Mg]=[Se]	16.6%	3.15%	14.4%	-6.5%	6%	38.8%
CCOC(=O)C(C(=O)OCC)c1ccccc1	7.05% and 25.4%	-11% and 12.9%	11.7% and 11.1%	2.4% and 3.75%	40.4% and 23.1%	-0.15% and 9.55%
CCCCC1(CCS)C(=O)NC(=O)NC1=O	-5.55%	-11.8%	-4.75%	-10.1%	-4.05%	-17.1%
C[C@H](N)[C@H](O)c1ccccc1	7.45% and 0.25%	-14.4% and 4.7%	-7.4% and -7.8%	-8.35% and -18.5%	-4.3% and 0.95%	-7.3% and -1.15%
c1ccc(C2=NC(c3ccccc3)N3CC23c2ccccc2)cc1 (centres undefined)	12.8%	15.2%	5.05%	-7.6%	15.2%	24.4%
COP1(=O)OCC(C)(C)CO1	16.4%	-2.05%	12.7%	13.9%	-1.55%	35.8%
NC(Cc1ccccc1)c1nccs1 (centres undefined)	-8.95%	-26.6%	-7.65%	11.2%	-30.1%	-2.6%
CCOC(=O)N=C=O	-17.8%	4.7%	-15.7%	11.9%	-3.1%	-1.85%
C[Si](C)(C)C#CC#C[Si](C)(C)C.[Ni].[Ni].[Ni].[Ni].[c-]1[c-][c-][cH-][c-]1.[c-]1[c-][c-][cH-][c-]1.[c-]1[c-][c-][cH-][c-]1.[c-]1[c-][c-][cH-][c-]1	11.7%	5.5%	-5.05%	9.2%	-2.85%	-5.85%
Oc1ccc(CCNCc2cc3c(cc2Br)OCO3)cc1	18.7%	12%	-11.1%	1.2%	32.9%	21.9%
CCOP(=O)(OCC)OCC	-4.1%	-12.8%	19%	-11.8%	-1.15%	21.7%
CCC(c1ccc(OC)cc1)C(N)c1ccc(OC)cc1 (centres undefined)	-14.3%	1.05%	-11.9%	-10.5%	-4.35%	-0.3%
COc1cc([C@@H]2c3cc(O)c(OC)cc3C[C@H]3C(=O)OC[C@@H]23)ccc1O	20.1%	-13.7%	26.2%	10.3%	25.3%	-1.6%
[Se]c1nc(N2CCOCC2)ncc1-c1ccccc1	-18%	0.5%	-17.2%	0.5%	-3.3%	9%
CCCCN1COC2CCCCC21 (centres undefined)	20.6%	-13.2%	-43.2%	-12.6%	-44.4%	-32.9%
COc1ccccc1NC1=NCC(C)S1 (centres undefined)	-10.2%	-15.2%	-52%	24.4%	-14.4%	-2.1%
Nc1cc(N)c([N+](=O)[O-])cc1[N+](=O)[O-]	20.8%	2.8%	14.1%	5.75%	9.8%	11.3%
CN(Cc1cnc2nc(N)nc(N)c2n1)c1ccc(C(=O)NC(CCC(=O)NCC(P(=O)(O)O)P(=O)(O)O)C(=O)O)cc1 (centres undefined)	-12.6%	-28.2%	-28.9%	-28.1%	-15.8%	-20.1%
c1cc[c]([Ge]([c]2ccccc2)[c]2ccccc2)cc1.c1cc[c]([Ge]([c]2ccccc2)[c]2ccccc2)cc1	7.75%	1.45%	-1.7%	-4%	4.8%	-3.65%
Nc1cc(C(=O)O)ccc1O.[Cl][Sn][Cl]	2.2%	-4.15%	-6.4%	-45.8%	-1.65%	-19.4%
C/C(=N\N1CN(C(C)C(=O)O)P(N(CCO)CCO)N=C1N)c1cccs1 (centres undefined)	-5.45%	-11.2%	5.85%	-18.6%	7.95%	-8.4%
C/C1=N\NC(=O)c2ccccc2C(=O)N/N=C(\C)c2cccc1n2.O=[N+]([O-])[O-].[Zn+2]	-8.85%	-7.3%	-10.2%	5.8%	-38%	-5.05%
COc1ccc(C[C@@H]2NC[C@@H](O)[C@@H]2OC(C)=O)cc1	91.3% (active)	93.2% (active)	93.2% (active)	91.8% (active)	92.2% (active)	91.3% (active)
O=C1CCN2CCCC1C2 (centres undefined)	-18.9%	-21.3%	-18.8%	-4.15%	-16.6%	-43.8%
